ChEMBL document CHEMBL1157539, “Thousands of chemical starting points for antimalarial lead identification” (Nature, 2010)

Experiments:
Type in all cases: functional
Plasmodium falciparum [1] = experiment: GSK_TCMDC: Inhibition of Plasmodium falciparum 3D7 in whole red blood cells, using parasite LDH activity as an index of growth. Test compounds present at 2uM
Plasmodium falciparum [2] = experiment: GSK_TCMDC: Inhibition of Plasmodium falciparum Dd2 in whole red blood cells, using parasite LDH activity as an index of growth. Test compounds present at 2uM
HepG2 = experiment: GSK_TCMDC: Percent inhibition of human HepG2 cell line. Test compounds present at 10uM.

SMILES	Inhibition (Plasmodium falciparum [1])	Inhibition (Plasmodium falciparum [2])	Inhibition (HepG2)
Cc1cccc(-c2cc3cc(Nc4ccnc5cc(-c6nccs6)ccc45)ccc3[nH]2)c1.Cl	100%	100%	0%
CN1CCN(c2ccnc3ccc(NC(=O)Nc4ccc(-c5ccccc5)cc4)cc23)CC1	99%	41%	0%
Cc1cccc2nc(-c3ccc(-c4ccc(CN5CCC(CCN6CCCCC6)CC5)cc4)cc3)[nH]c12.O=C(O)C(F)(F)F	100%	100%	99%
CCCCCCN1CCC(NCc2cccc3ccccc23)CC1.O=C(O)C(F)(F)F	95%	12%	21%
Cc1noc(C)c1-c1cccc(CNCc2ccc(-c3cccc(-c4nc5cc(C(F)(F)F)ccc5[nH]4)c3)cc2)c1.O=C(O)C(F)(F)F	100%	97%	37%
Cc1cccc2nc(-c3ccc(-c4cccc(NC(=O)c5cccc(C(N)=O)c5)c4)cc3)[nH]c12	84%	87%	14%
Cc1noc(=O)c2ccc(NC(=O)C(O)(CSc3ccccc3)CC(C)C)cc12 (stereo not given)	99%	89%	0%
O=C(/C=C/c1ccc(Cl)c(Cl)c1)NCCCCCN1CCCN(C(=O)Nc2ccc(F)c(F)c2)CC1	100%	0%	26%
CN(C)c1cccc2c(S(=O)(=O)Nc3cccc(CCN4CCC(N5CCCCC5)CC4)c3)cccc12	98%	54%	41%
COc1cc(CN2CCC(C(=O)Nc3ccc(-c4cccc(C)c4)cc3)CC2)ccc1O	100%	85%	25%
O=C(NCCCN1CCC(N2CCCCC2)CC1)c1ccc(N2CCOc3ccccc32)s1	100%	12%	37%
Cl.O=c1cc(NCCCNCc2ccc(Cl)c(Cl)c2)[nH]c2cc(F)cc(F)c12	100%	94%	11%
c1cc2[nH]c(CCCc3nc4cc(C5=N[C@H]6CCCC[C@H]6N5)ccc4[nH]3)nc2cc1C1=N[C@@H]2CCCC[C@@H]2N1	85%	84%	10%
Nc1nccc2ccc(-c3ccnc(NCc4cccnc4)n3)cc12	100%	95%	11%
CCN(CCCN1CCCC1)c1cc(C)nc(Nc2ccc(Cl)cc2)n1.O=C(O)C(=O)O	100%	12%	5%
COc1ccc(C2(CNCC(O)c3cccc([N+](=O)[O-])c3)CCCC2)cc1OC (stereo not given)	93%	85%	10%
CN(C)Cc1cccc(-c2ccc(NC(=O)c3ccc4c(=O)n(C5CCCCC5)cnc4c3)cc2)c1	96%	53%	92%
COc1ccc(C(C(=O)NC2CCN(C[C@H](O)c3ccnc4ccc(OC)cc34)CC2)N2CCN(Cc3ccccc3)CC2)cc1 (stereo not given in full)	100%	72%	18%
O=C(O)C(F)(F)F.c1ccc(CNCc2ccc(-c3cccc(-c4nc5ccccc5[nH]4)c3)cc2)cc1	100%	78%	55%
Cn1nc(-c2ccccc2F)c2cc(C(=O)NC3CCN(Cc4ccccc4)CC3)sc21	97%	34%	5%
COc1cccc(NC(=O)Cn2c(C)c(C#N)c3ccccc32)c1	100%	100%	16%
COc1ccc(OCC(=O)Nc2cc(-c3nc4ccccc4[nH]3)ccc2Cl)cc1	94%	33%	18%
O=C(O)C(F)(F)F.c1ccc(CN2CCC(NCc3ccccc3-c3ccc(CNCc4ccc5c(c4)OCO5)cc3)CC2)cc1	100%	49%	26%
CO/C(=C\C=C\c1cc2cc(Cl)c(Cl)cc2[nH]1)C(=O)NCCCN1CCN(c2cccc(OCC(=O)Nc3ccccc3)c2)CC1	100%	81%	49%
COc1cc(NC(=O)N2CCOC(CCN3CCC4(CCc5ccccc54)CC3)(c3ccc(Cl)c(Cl)c3)C2)cc(OC)c1OC (stereo not given)	94%	67%	17%
CCC1CCCCN1S(=O)(=O)c1ccc(OC)c(N2CCN(C(=O)C(Cl)(Cl)Cl)CC2)c1 (stereo not given)	89%	29%	9%
CCN(CC)CCN(Cc1ccc(-c2ccc(C(F)(F)F)cc2)cc1)C(=O)Cn1c(CCc2cccc(F)c2F)nc(=O)c2cc(F)ccc21.O=C(O)C(O)C(O)C(=O)O	98%	45%	15%
NCCCNc1ccc(-c2ccc(NC(=O)Nc3cc(C(F)(F)F)ccc3F)cc2)cn1.O=C(O)C(F)(F)F	100%	66%	0%
Cc1cc(-c2ccc(CNCc3ccc(F)cc3)cc2)ccc1S(=O)(=O)NCCN1CCCC1.O=C(O)C(F)(F)F	100%	41%	95%
COc1cc2c(c(Cl)c1OC)CCN(Cc1ccccc1)CC2c1ccc(NC(=O)C(F)(F)F)cc1 (stereo not given)	85%	79%	0%
